Measurements as given in PubChem BioAssay (NCI).
Where “and” joins values, the source holds several entries; their conditions need not be identical. Equal values may be shown once. About 83,000 compounds went through this panel and 20% of them were active in at least one assay; those are over-represented in the sample as a whole.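 The endpoint reported here, percent growth, reads 100 for growth as untreated, 0 for no net growth and -100 for all cells dead.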 Values without a mark were called inactive. Calls of active or inactive are those of the source. The calls were made as follows: active = growth percent below 10; inactive = the rest.

Test system: HL-60(TB) leukemia
Test: NCI-60 one-dose screen, 48 h (100 = growth as untreated, 0 = no growth, -100 = all killed)
Settings: 10 µM unless noted

Structure (SMILES)	growth
CCOC(=O)NCCc1nc2c([nH]1)c(=O)n(C)c(=O)n2C	124%
Cc1ccc(NCCN(C)CC(C)O)c2c(=O)c3ccc(Cl)cc3sc12 (stereo not given)	9.65% (active)
O=S(=O)(Nc1ccc(Cl)c(C(F)(F)F)c1)c1ccc(-c2cnc(C3CC3)o2)cc1	-38.6% (active)
C=C1C(=O)O[C@H]2[C@H]1CC/C(COC(=O)C(=O)c1cn(C)c3ccc(Cl)cc13)=C\CC[C@@]1(C)O[C@@H]21	-35.1% (active)
CN(C)C(=S)Sc1ccc([N+](=O)[O-])cc1[N+](=O)[O-]	-5.16% (active)
Cn1ncc2c(Nc3ccc(O)cc3)nc(Cl)nc21	95.1%
CC1(C)Cc2c(cn(Cc3ccccc3)c2-c2ccccc2)-c2oncc21	85.7%
O=C(c1ccccc1)C(O)C(Br)(CBr)c1ccccc1 (stereo not given)	65.4%
OCCN1CCN(CCCN2c3ccccc3Sc3ccc(Cl)cc32)CC1	85.8% and 73.9%
N#Cc1c(N)nc2c(nnn2-c2cccc(C(F)(F)F)c2)c1N	95.2%
COc1ccc(Cc2cc(-c3ccccc3)nn(Cc3ccccc3)c2=O)cc1OC	25.8%
O=C(OCc1ccc2c(Br)cc(Br)c(O)c2n1)c1cc2ccccc2[nH]1	-46.1% (active)
CC1CN(Cc2ccco2)C(=S)N(c2ccccc2)C1=O (stereo not given)	61.3%
CCCCCCCCCCCCCCCCN(CC)CC	-61.2% (active)
CCCNC(=S)N/N=C(\C)c1ccccn1	-8.41% (active)
COc1ccc(Nc2nc(N/N=C/c3ccc(O)cc3)nc(Nc3ccc([N+](=O)[O-])cc3)n2)cc1	116%
O=[N+]([O-])c1cccc(N=C(Nc2cccc([N+](=O)[O-])c2)c2ccccc2)c1	102%
COc1cc(CNC(=O)CCCCC[P+](c2ccccc2)(c2ccccc2)c2ccccc2)c(OC)c2c1OCO2	-2.75% (active)
CN1CCN(c2ccc(NC(=O)c3cncnc3Nc3ccc(OCc4ccccn4)c(Cl)c3)cc2)CC1	-57.9% (active)
O=C(Nc1ccc(Cl)cc1F)c1ccccc1O	19.9%

Structure (SMILES)	growth
CCCNc1ccc(C2=NCCCN2)cc1	95.5%
COC(=O)c1cccc(NC(=O)c2ccc(-c3cccc(N)c3)o2)c1	99.9%
CC1=Nc2cnc(Nc3ccc(OCCN4CCCC4)cc3)nc2Nc2ccccc21	76.4%
COC(=O)CC[C@@H]1O[C@@H](c2cccc(C(F)(F)F)c2)[C@@H](O)[C@H]1O	105%
Cc1c2c(nn1C(=O)c1nn(-c3ccc(Cl)cc3)cc1O)-c1ccccc1CC2	-43.4% (active)
Cn1c(-c2ccc(Br)cc2)c(O)c(=O)c2c(F)cccc21	122%
CSc1ccc(SC2c3ccc(C)cc3Oc3nc(N)c(C#N)c(N)c32)cc1 (stereo not given)	-52% (active)
COc1ccc(-c2nsc3c2NC(=O)CC3c2ccc(F)cc2)cc1 (stereo not given)	7.88% (active)
C/C(=N\O)C1(O)CCCCC1	83.6%
CCCCC1C(=O)N(c2ccccc2)N(c2ccccc2)C1=O	102%
CN1CCN(CC#CCn2c3c(c4ccccc42)C[C@]2(C)[C@H]4CC[C@@H]5[C@H]6[C@H]7OC(=O)[C@@]6(CCC7(C)C)CC[C@@]5(C)[C@]4(C)CC[C@H]2C3(C)C)CC1	66.3%
N#Cc1c(C(F)(F)F)cc(Nc2ccc3nc(NCCN4CCCC4)oc3c2)n2c1nc1ccccc12	86.6%
C#CCOc1cccc(Nc2ncnc3ccc(NC(=O)CCl)cc23)c1	-58.4% (active)
O=C(O)/C(=C\c1ccc(Cl)cc1)c1ccc(Cl)cc1	53.3%
NC(=O)NO	82.9% and 72.8%
CCc1ccccc1-n1c(N)c(C#N)c(-c2ccc(N(C)C)cc2)c(C#N)c1=O	96.4%
Clc1ccc(-c2ccc(CNCC3CCNCC3)o2)c(-c2ccccc2)c1	-62.3% (active)
CN(C)CCNc1nc2c3cc(Cl)ccc3nn2c2ccccc12	56.1%
O=C1C=CC2(NN=C(c3ccccc3)N2c2ccccc2)c2cccc(O)c21 (stereo not given)	29.8%
O=C(CI)NC1Oc2ccccc2-c2oc(=O)c(-c3ccccc3)cc21 (stereo not given)	-39.3% (active)
